From the OligoGym collection

These sequences were tested against MRPS24 (assay: pooled miR-30 sensor sort-seq; sequence = guide strand). Conditions: shRNA.
Also: reference of the scale not given here.

Row | Sequence | sensor-assay potency score (higher = more potent)
1 | TACCCCACATGAACTTGCGAAG | -1.43
2 | TTGGAGGTGGAGTCGCACAGGA | -0.602
3 | TAAAAGTAGGACAGCAAAGTTT | -1.12
4 | TAAAACCAGCTGGTCAGCCAGG | -1.47
5 | TTTGTAAAAGTAGGACAGCAAA | -1.45
6 | TAGGTCACCGGCTTGTCCCCCT | 0.167
7 | TTCACTGTAGCCCACGAGGAAG | -1.08
8 | TACTTGTGTGGAGACAACTGCC | -0.594
9 | TGTGCAGCGACAGCCAGCCTTT | -0.931
10 | TTGTGTGGAGACAACTGCCTCA | -0.151
11 | AAGGAAAACATCCTCCACCGTT | -0.646
12 | TAGGACAGCAAAGTTTCACTGT | 0.628

The sequences below were run against MRS2 in the same assay as above. Conditions: shRNA.

Row | Sequence | sensor-assay potency score (higher = more potent)
13 | TGTGATACTCATTACATGCTGA | 0.129
14 | TAATATCTGTTTCTAACTCTGA | -0.212
15 | TAATATCAGAAGACACTCTGGA | 0.725
16 | TTGATACACAGAGCTCTTCTAG | -0.709
17 | TTCCATGCTTCTATCTGCCAGA | -0.489
18 | TTTGTCACAGTAAATACTGGGG | 0.152
19 | TAAACCGGTGCACTTCACCTGC | -0.316
20 | TTAATATCTGTTTCTAACTCTG | 0.197
21 | TAGCAACTCTTCCTCATCCAAG | -1
22 | TACACAGAGCTCTTCTAGCAAC | -1.3
23 | TGAATCATCAATCAGCACCCTA | -0.284
